Here are results for 40 molecules from PubChem BioAssay (NCATS).

The structures appear in SMILES notation. A number with no mark means an inactive call. The rule behind the calls is not given here. Where only a bound is given, the exact number is not on record here.
Potency is the fitted concentration of half-maximal effect.

The assay has as its system HIV-1 nucleocapsid protein NCp7 (binding to TG oligonucleotide). Kind of assay: HIV Nucleocapsid (AID 346).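 Note: potency is for inhibitors that block NC binding and lower polarization.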 The conditions noted are these: HIV-1 NC / fluorescein-TGTGTGTG probe, fluorescence polarization. How it is done: NCGC Assay Overview: HIV-1 nucleocapsid protein (HIV-1 NC) is a small (6.5 kDa) basic zinc-finger protein which participates in packaging of viral genomic RNA. The spacing and metal-chelating residues (3 Cys, 1 His) of the Cys-X2-Cys-X4-His-X4-Cys Zn fingers are conserved among all known retroviruses (J. Med. Chem. 1998, 41, 1371-1381). HIV-1 NC was assayed for its binding to the consensus sequence single-stranded 5'-TGTGTGTG. […] High salt was included to increase the stringency of binding and inhibitor screen. Reducing agents and zinc were present to stabilize the nucleocapsid zinc-finger protein.
NCGC Assay Protocol Summary: Buffer. Hepes pH 7.5, 250mM NaCl, 1uM ZnCl2. 0.004% polyethylene glycol 20000. TCEP (100 uM) and 2-Mercaptoethanol (5 mM), added fresh the day of the experiment. Reagents/Controls. 10 nM TG4xF only in columns 3 and 4 as negative control. 10 nM TG4xF/100 nM HIV-1 NC in columns 1, 2, 5-48. Titration of control compound NSC-13778 (from 20 mM, then 1:2) pin-transferred to column 2. Assay Steps. Two uL of reagents were dispensed to 1536-well Kalypsys black plates. The plates were centrifuged for 1 min at 1000 rpm. Compounds and controls (20 nL) were transferred via Kalypsys PinTool. The plates were incubated for 1 hr at room temperature, and then read on ViewLux (Perkin-Elmer). High-throughput CCD imager using fluorescein polarization filter set and 45 seconds exposure time.
Background: Polarisation of emitted light reports the rotation of a fluorescent probe.
`COCCn1c(=O)c(-c2ccc(OC)cc2)nc2cnc(OC)nc21`: the Potency is above 20 µM.

`COc1ccc(CNc2cc(-c3ccccc3Cl)ncn2)c(OC)c1`: the Potency was above 20 µM.

On to `COCC(=O)N1CCC[C@@]2(CCN(C(=O)Nc3ccccc3)C2)C1`, for which the Potency was above 20 µM.

As for `Cc1cnc(CNc2cc(-c3ccccc3CN(C)C)ncn2)cn1`, the Potency was above 20 µM.

Turning to `CC(C)NC(=O)N1CCC2(CC1)CCN(S(C)(=O)=O)CC2`, the Potency is above 20 µM.

With `O=C(Nc1ccccc1)N1CCC2(CC1)CCN(C(=O)c1ccncc1)CC2`, the Potency is above 20 µM.

Regarding `O=c1c(CCc2ccccc2)nc2cnc(Nc3ccccc3)nc2n1C[C@H]1CCCO1`, the Potency was above 20 µM.

With `O=C(c1csnn1)N1CCC2(CCCN(c3ccncc3)C2)CC1`, the Potency was above 20 µM.

Take `COCC(=O)N1CCC[C@@]2(CCN(c3ccccn3)C2)C1`: the Potency is above 20 µM.

On to `CCNc1ncc2nc(-c3cccc(C#N)c3)c(=O)n(CCC#N)c2n1`, for which the Potency was above 4 µM.

Consider `COc1ccc(CNc2ncncc2-c2ccc(N(C)C)cc2)c(OC)c1`, for which the Potency is above 20 µM.

Consider `CC(C)CN1CCC2(CC1)CCN(C(=O)c1cccc(F)c1)CC2`, for which the Potency was above 20 µM.

With `O=C(c1cccc(F)c1)N1CCC2(CC1)CN(c1ccc(-c3ccccc3)cc1)C2`, the Potency was above 20 µM.

For `CS(=O)(=O)N1CCC[C@@]2(CCN(Cc3nccs3)C2)C1`, the Potency is above 20 µM.

Regarding `COc1ccc(C(=O)N2CCC[C@@]3(CCN(c4ccccc4)C3)C2)cc1`, the Potency was above 20 µM.

In the case of `COc1ccc(-c2nc3cnc(N(C)C)nc3n(-c3ccccc3)c2=O)cc1`, the Potency is above 20 µM.

As to `COc1ccccc1CN1CC2(CCN(C(=O)c3ccncc3)CC2)C1`, the Potency is above 20 µM.

Turning to `COCCNc1ncnc2ccc(-c3cccnc3)cc12`, the Potency is above 20 µM.

Turning to `c1ccc(Nc2ncnc3ccc(-c4ccoc4)cc23)cc1`, the Potency was above 20 µM.

With `Cn1cccc1C(=O)N1CCC[C@@]2(CCN(c3ccncc3)C2)C1`, the Potency is above 20 µM.

For `N#Cc1ccc(CN2CCC3(CC2)CCN(C(=O)c2csnn2)CC3)cc1`, the Potency was above 20 µM.

In the case of `Cc1nc2cnc(N3CCOCC3)nc2n(C2CC2)c1=O`, the Potency is above 20 µM.

Turning to `O=c1c(-c2ccc(F)cc2)nc2cncnc2n1-c1ccccc1`, the Potency is above 20 µM.

Turning to `N#Cc1cccc(-c2nccc(NCc3cccs3)n2)c1`, the Potency was above 20 µM.

Consider `CCNc1ncc2nc(-c3ccc(OC)cc3)c(=O)n(C)c2n1`, for which the Potency is above 20 µM.

For the molecule `N#Cc1ccccc1-c1ccc2ncnc(N3CCNCC3)c2c1`, the Potency was above 20 µM.

Take `CN1CCN(c2ncc3nc(-c4cccc(C#N)c4)c(=O)n(C)c3n2)CC1`: the Potency is above 20 µM.

Regarding `CS(=O)(=O)Nc1cccc(-c2cncnc2-n2ccnc2)c1`, the Potency is above 20 µM.

As for `Cc1noc(C)c1-c1nc(NCc2cccs2)c2ccccc2n1`, the Potency was above 20 µM.

Regarding `Cc1cnc(CNc2ncncc2-c2ccoc2)cn1`, the Potency is above 20 µM.

For `COc1ccccc1-c1cc(NCc2cccs2)ncn1`, the Potency was above 20 µM.

On to `c1csc(CNc2nc(-c3ccoc3)nc3ccccc23)c1`, for which the Potency was above 20 µM.

For the molecule `COc1cccc(-c2nc(NCc3cccnc3)c3ccccc3n2)c1`, the Potency is above 20 µM.

Consider `COCC(=O)N1CCC2(CC1)CN(Cc1ccc(C#N)cc1)C2`, for which the Potency was above 20 µM.

Turning to `N#CCCn1c(=O)cnc2cnc(Nc3ccccc3)nc21`, the Potency is above 20 µM.

For the molecule `COc1cccc(-c2nc(NCc3cnc(C)cn3)c3ccccc3n2)c1`, the Potency was above 20 µM.

Regarding `Cc1noc(C)c1-c1cncnc1NCc1ccccc1`, the Potency was above 20 µM.

On to `COc1cccc(Nc2ncc3nc(-c4cc(F)cc(F)c4)c(=O)n(CCC#N)c3n2)c1`, for which the Potency was above 20 µM.

`O=S(=O)(c1ccccc1)N1CCC2(CCN(c3cccc(-c4ccccc4)c3)CC2)CC1`: the Potency is above 20 µM.

For the molecule `COc1ccc(C(=O)N2CCC[C@@]3(CCN(Cc4cc(C(F)(F)F)cc(C(F)(F)F)c4)C3)C2)cc1`, the Potency was above 20 µM.
